Shiga inhibitor = blocks Shiga toxin action in Vero cells | AID 2315 | inhibition, % at 38.7 µM | Vero cells, Shiga toxin protein synthesis inhibition reporter | actives 9.2% (n = 290,000); in the data active = inhibition mostly above about 28%, no sharp cut-off; inactive = mostly below about 43%; note: 0% is about no effect
LASV entry inh = blocks Lassa virus binding to or entry into cells; Lassa virus pseudotype entry inhibition, cell reporter; Potency, µM (doses to about 37.9 µM), without a hit: at the highest dose activity change, negative = inhibition, usual class: inhibitors; actives 1.2% (n = 300,000); AID 540256; calls by dose curve; tested in HEK293 cells; note: potency is the fitted concentration of half-maximal effect; % is set by controls: 0 for no effect and ±100 for the full control effect; nearly all actives have a fitted effect of over 50% in size
CHX counter = counter-screen for Shiga toxin inhibitors: cycloheximide protein synthesis inhibition | cell reporter, cycloheximide protein synthesis inhibition counterscreen | max response, % | actives 12% (n = 300,000) | AID 2314; in the data active = max response mostly above about 13%, no sharp cut-off; inactive = mostly below about 14%; note: read at 38.3 µM for the half of the compounds with a filed dose; 0% is about no effect
Pf growth 48h = P. falciparum growth inhibition at 48 hours (one generation). P. falciparum luciferase growth in erythrocytes, 48 h. actives 5.9% (n = 310,000). Potency, µM (titrated, usually from 28.7 µM), for the others: at the top dose activity change, negative = inhibition, hits mostly inhibitors; note: potency is the fitted concentration of half-maximal effect; % is set by controls: 0 for no effect and ±100 for the full control effect
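Here the parasites carry a stable luciferase gene and grow inside erythrocytes in Albumax-based RPMI medium with compound for one erythrocytic cycle. Activity is scored as loss of luminescent signal.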
Pf growth 96h = P. falciparum growth inhibition at 96 hour, primary screen for plastid delayed-death inhibitors; P. falciparum luciferase reporter growth, 96 h; Potency, µM (highest dose often 28.7 µM), without a hit: at the highest dose activity change, negative = inhibition, most hits filed as inhibitors; actives 6.9% (n = 320,000); note: potency is the fitted concentration of half-maximal effect; % is set by controls: 0 for no effect and ±100 for the full control effect
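Infected RBCs, 2% Hct / 0.05% parasitemia final; luciferase-reporter P. falciparum; cpd 96 h, 37 C, 5% CO2; luciferase detection reagent; luminescence.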
MARV entry inh = Marburg virus entry inhibition. Marburg virus pseudotyped entry inhibition, cell reporter. actives 1.8% (n = 300,000). Potency, µM (highest dose often 37.8 µM), for inactives: at the top dose activity change, negative = inhibition, usual class: inhibitors; calls by dose curve; tested in HEK293 cells; note: potency is the fitted concentration of half-maximal effect; % is set by controls: 0 for no effect and ±100 for the full control effect
Numbers without * were called inactive; ? = inconclusive; · = no result given; ! = not confirmed by another sample; [ ] = dose if it differs, or a comment. Rows were chosen to be rich in hits. Some 19% of all compounds tested hit in one or more screens of this group. Unless noted, calls come from the whole dose curve; as a rule, active = well fitted inhibition curve with a large enough effect; inconclusive = small, poorly fitted or top-dose-only effect, or another doubt; inactive = no such curve, though single readings can be large or run the other way.

SMILES | Shiga inhibitor | LASV entry inh | CHX counter | Pf growth 48h | Pf growth 96h | MARV entry inh
CCOc1ccccc1OCCCC(=O)Nc1ccc(Cl)c(S(=O)(=O)N2CCOCC2)c1 | · | · | · | 9.3µM* | 7.4µM* | ·
Cc1ccc(-n2c(C)cc(C(=O)COC(=O)c3ccc[nH]c3=O)c2C)cc1 | 58* | ? | 40* | 12% | ? | ?
CC(=O)N1c2ccc(S(=O)(=O)N3CCC(C(=O)NCc4ccccc4Cl)CC3)cc2CC1C (stereo unspecified) | -6 | · | 9 | ? | 9.3µM* | ·
Cc1cc(C(=O)O[C@H]2[C@H](C)NS(=O)(=O)[C@H]3C[C@@H]4C=C[C@]23O4)cc([N+](=O)[O-])c1 | · | · | · | -13% | 37% | ·
O=P(Nc1ccccc1)(Nc1ccccc1)Oc1ccccc1 | -9 | 6% | -3 | -4% | 5% | -2%
COc1cccc(CC(=O)Nc2ccc(S(=O)(=O)N3CCOCC3)cc2)c1 | · | 0% | · | 0% | ? | 3%[46.1 µM]
CC1(C)C(C#N)=C(N)Oc2c1c(=O)oc1ccccc21 | -4 | · | 5 | -20% | -5% | 7%
Nc1nc(Nc2ccccc2)nc(NCc2ccccc2)c1[N+](=O)[O-] | -2 | ? | 9 | ? | ? | ?
COc1ccc(NC2CCCN(C(=O)CCc3ccncc3)C2)cc1OC (stereo unspecified) | -12 | · | 45* | 0% | -23% | ·
CCOC(=O)C1=C(O)/C(=C/c2ccc(OCC(=O)O)c(OC)c2)SC1=Nc1ccc(OC)cc1 | -6 | 1% | 6 | ? | ? | -6%
c1ccc(C(NCCNC(c2ccccc2)c2ccccc2)c2ccccc2)cc1 | -7 | ? | -7 | -26%[0.00184 µM] | ? | 8.2µM*
CCN(CC)CCNC(=O)c1ccc(NC(=O)c2c(C)nn(-c3ccc(F)cc3)c2Cl)cc1 | -12 | -2%[46.1 µM] | -3 | ? | -10% | ?
O=C(Nc1ccc2nc3n(c(=O)c2c1)CCCC3)c1ccccc1F | 70* | · | 31* | -10% | ? | ·
O=C(Cn1nnc(-c2ccccc2)n1)N1CCCCC1 | 47* | 14% | 38* | 0% | ? | 27%
Cc1cc(NC(=O)c2ccc(-c3ccc(F)c(Cl)c3)o2)no1 | 21 | · | -1 | -14% | -17%[5.75 µM] | ·
CCc1cc(=O)oc2c(C)c(O)c(CN3CCCCC3)cc12 | -10 | -16% | -6 | ? | · | -1%
CCOc1ccc(CSc2nc(C)cc(COC)c2C#N)cc1OCC | 6 | · | -3 | 13µM* | -15% | ·
CCC(C)NC(=O)CSc1nc2cc3c(cc2c(=O)n1CCCCCC(=O)NCc1ccc2c(c1)OCO2)OCO3 (stereo unspecified) | · | 3%[46.1 µM] | · | · | · | ·
Cc1ccc(NC(=O)COC(=O)c2ccc3c(=O)n4c(nc3c2)CCC4)c(Br)c1 | · | · | · | -10% | 31% | ·
O=C1CCN(CCc2ccccc2)CCN1C(CSc1ccc(Br)cc1)c1ccccc1 (stereo unspecified) | 41 | · | 33* | · | · | ·
O=[N+]([O-])c1ccc(N/N=C/c2ccc(OCc3cccc4ccccc34)cc2)nc1 | 33 | -26% | 18* | ? | 7.4µM* | ?
Cn1c(C(=O)O)c(S(=O)(=O)c2ccc(Cl)cc2)c2ccccc21 | 5 | · | -1 | 31% | -11% | ·
O=C(NCc1cccc(F)c1)c1cccc(OC2CCN(C(=O)C3CC3)CC2)c1 | 10 | -29% | 16 | -3% | -30% | ?
O=C1C(Cc2ccc(F)cc2)SC(=Nc2ccccc2)N1c1ccccc1 (stereo unspecified) | -11 | 6% | -1 | 10µM* | ? | ?
C/C(=N/NS(=O)(=O)c1ccccc1)c1ccc(NC(=O)C2CC2)cc1 | 30 | ? | 2 | 1% | ? | ?
Cc1cc(C)cc(OCC(=O)Nc2cccc(-c3nc4ccccc4[nH]3)c2)c1 | · | -5%[46.1 µM] | · | · | · | ?
CCc1ccccc1NC(=O)Cn1c2ncccc2c(=O)n1-c1ccccc1 | · | 0%[46.1 µM] | · | · | · | ·
COc1ccc(C(=O)NCCc2nc3ccccc3[nH]2)cc1 | · | 11%[46.1 µM] | · | · | · | ·
O=C(NCC1COc2ccccc2O1)c1ccc(NC(=O)C2CCCO2)cc1 (stereo unspecified) | 37* | 0% | 15* | 21% | 23% | -1%
O=C(O)CSc1nnc2c(n1)[nH]c1ccccc12 | 18 | 20% | 18 | 11% | 43% | 17%[46.1 µM]

Screening data deposited in PubChem BioAssay by National Center for Advancing Translational Sciences (NCATS).
